Bioassay records deposited in PubChem by National Center for Advancing Translational Sciences (NCATS).
HT1080NT lethal = kills 2HG-producing HT-1080-NT fibrosarcoma cells; HT-1080-NT fibrosarcoma viability, CellTiter-Glo ATP luminescence, 48 h; Potency, µM (series often up to 46.1 µM), for the others: at the top dose activity, negative = less viability, hits mostly cytotoxic; 360,000 compounds, 1.6% hits;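 further: NT is the 2HG producing partner of a matched IDH1 knockdown line; 0% = DMSO-treated cells and -100% = media-only wells without cells; nearly all actives have a fitted effect of over 55% in size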
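HT-1080-NT; 750 cells/well; 5% FBS RPMI; 48 h compound, 37 degrees C; CellTiter-Glo luminescence; curve fitting and curve-class assignment.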
ATXN viability = reduces viability in counter-screen for ATXN expression inhibitors; S2 cells (HEK-293 line with an ATXN2-luciferase reporter) viability, CellTiter-Fluor protease fluorescence, 24 h; Potency, µM (titrated, usually from 56.7 µM), actives largely listed as cytotoxic; 400,000 compounds, 0.49% hits; further: nearly all actives have a fitted effect of over 40% in size
TGFb inhibitor = TGF-b pathway inhibition; HepG2 CAGA-GFP TGF-b/SMAD3 reporter, GFP fluorescence, 18 h; TGF-beta stimulated, 500 pg/mL final; Potency, µM (top dose mostly 46.1 µM), for inactives: at the top dose activity, negative = inhibition, most hits filed as inhibitors; 410,000 compounds, 1.2% hits; further: on the % scale 0 is the no-effect control and ±100 the full control effect; nearly all actives have a fitted effect of over 65% in size
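HEPG2 CAGA-GFP reporter cells (1000/well, DMEM with 1% FBS) received compounds, then recombinant TGF-beta at 500 pg/mL final for 18 hours at 37 degrees C. Per-cell GFP summed per well was normalised to unstimulated and stimulated DMSO controls before curve fitting.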
HepG2 tox = HepG2 cytotoxicity, counter-screen for TGF-b inhibitors; HepG2 CAGA-GFP viability, ATP luminescence, 18 h; Potency, µM (highest dose often 46.1 µM), for the others: at the highest dose activity change, negative = cytotoxicity, usual class: cytotoxic; 410,000 compounds, 0.76% hits
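CellTiter-Glo luminescence gave cytotoxicity after 18 hours at 37 degrees C. The cells were HepG2 CAGA-GFP in 1% FBS DMEM, stimulated with 500 pg/mL TGF-beta after compound addition. %Activity was normalised to no-cell wells (complete cell-killing) and DMSO (no toxicity), and curves were fitted and classified.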
ATXN2 expr inh = reduces ATXN2 reporter expression in HEK-293 cells. HEK-293 ATXN2-luciferase reporter, luminescence, 24 h. Potency, µM (doses to about 57 µM), for inactives: at the highest dose activity change, negative = inhibition, usual class: inhibitors. 360,000 compounds, 0.72% hits; further: on the % scale 0 is the no-effect control and ±100 the full control effect; nearly all actives have a fitted effect of over 55% in size
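qHTS (up to 57 uM final) was run with 24 h compound exposure of reporter cells at 37 °C. Each well was multiplexed: SteadyGlo luminescence measured ATXN2-luciferase expression after a fluorogenic Gly-Phe-AFC viability readout (25 uM final).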
HT1080 IDH1KD tx = toxicity to HT-1080 IDH1 knockdown cells (counter line); 360,000 compounds, 2% hits; AID 686971; Potency, µM (top dose mostly 46.1 µM), for the others: top-dose activity, negative = toxicity, actives largely listed as cytotoxic; HT-1080 IDH1 knockdown viability, ATP luminescence, 48 h;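 further: 0% = DMSO wells and -100% = cell-free medium wells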
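After a 2 h attachment period, IDH1KD HT-1080 cells took pin-transferred compound for 48 h at 37 °C; ATP-based luminescence after 10 min room-temperature reagent incubation reported viability.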
Numbers without * were called inactive; i = inactive; ? = inconclusive; nt = not tested or not shown. The list is not random: actives were taken first. Their share in the collection is about 3.8%. The call rests on the fitted dose curve; in most records, active means well fitted curve in the direction sought with a large enough effect; inconclusive means small, poorly fitted or top-dose-only effect, or another doubt; inactive means no such curve, though single readings can be large; an effect the other way counts as inactive or inconclusive. Potency means the concentration at half of the fitted maximal effect.

SMILES | HT1080NT lethal | ATXN viability | TGFb inhibitor | HepG2 tox | ATXN2 expr inh | HT1080 IDH1KD tx
CCOc1cc(/C=N/Nc2cccc(C(=O)O)c2)ccc1OC(=O)c1ccccc1 | -18.7% | i | -2.5% | -12.0% | 14.1µM* | -16.4%
O=C1C=C(c2ccc3ccccc3c2)C[C@@H](c2ccc(Cl)cc2)C1 | 11.8% | i | ? | -10.6% | 105.9% | 6.4%
CN1CCN(c2ccc(C(CC(N)=O)NC(=O)Cc3ccc(Br)cc3)cc2[N+](=O)[O-])CC1 (stereo not drawn) | -2.9% | i | -13.0% | 0.316µM* | -3.1% | -1.8%
COc1ccc(NC(=O)C2(C)Cc3c(-c4cccc(C(N)=O)c4)ccnc3O2)cn1 (stereo not drawn) | ? | ? | 3.9% | -4.1% | 4.9% | 4.61µM*
COC(=O)N1C(=O)[C@](Cc2ccccc2)(c2ccccc2)N1C(=O)OC | 0.2% | ? | ? | -88.6% | -25.5% | -1.9%
N#Cc1c([N+](=O)[O-])cc([N+](=O)[O-])cc1S(=O)(=O)Cc1ccccc1 | 20.6µM* | 31.6µM* | 3.98µM* | 10µM* | ? | 2.91µM*
O=C(Nc1ncc(Cc2ccc(F)cc2)s1)c1ccc2c(c1)CC(c1ccccc1)OC2=O (stereo not drawn) | nt | i | 11.2% | -0.9% | 3.0% | nt
COc1ccc(S(=O)(=O)N2CCN(C(=O)C3CCC3)CC2)cc1 | 1.2% | i | -10.1% | 2.8% | 4.9% | 4.6%
Nc1nc(NCc2ccccc2)c2[nH]cnc2n1 | nt | nt | -18.9% | -16.7% | nt | nt
CCOC(=O)C1=C(c2ccccc2)Nc2ncnn2C1c1ccc(C(=O)O)cc1 (stereo not drawn) | 23.1% | i | -3.0% | -15.1% | -0.5% | 20.2%
CO[C@H]1C[C@@H]2CC[C@@H](C)[C@@](O)(O2)C(=O)C(=O)N2CCCC[C@H]2C(=O)O[C@H]([C@H](C)C[C@@H]2CC[C@@H](O)[C@H](OC)C2)CC(=O)[C@H](C)/C=C(/C)[C@@H](O)[C@@H](OC)C(=O)[C@H](C)C[C@H](C)C=C/C=C\C=C/1C | nt | nt | 4.47µM* | -28.3% | nt | nt
C/C(=N\Nc1nc(C)c(C)s1)c1ccc([N+](=O)[O-])cc1 | 20.6µM* | nt | 8.6% | -18.4% | 29.9µM* | 16.4µM*
COc1cc(=O)n2c(c1C(=O)N(C)Cc1nccs1)CCN(Cc1cc(C)cc(C)c1)CC2 | nt | i | nt | nt | nt | nt
CC(CC(c1ccccc1)c1ccccc1)NC(C)(C)C (stereo not drawn) | nt | i | nt | nt | nt | nt
COc1ccc(C(NC(C)=O)c2ccc3cccnc3c2O)c(OC)c1 (stereo not drawn) | ? | ? | -13.2% | -7.2% | 1.78µM* | 6.51µM*
CCC(Cn1nnc2ccccc2c1=O)NC(=O)Nc1ccccc1Cl (stereo not drawn) | nt | i | -22.2% | -19.1% | 3.9% | nt
Cc1cc2nc(-c3cccnc3SCC(=O)NCc3ccco3)[nH]c2cc1C | 10µM* | i | -1.4% | -66.5% | 15.2% | 10µM*
Cc1noc(/C=C/c2cccnc2)c1[N+](=O)[O-] | 20.6µM* | ? | ? | -74.6% | ? | ?
Cc1ccc(C(=O)N2CCCN(c3nc4cc5c(cc4cc3C#N)OCO5)CC2)cc1 | ? | i | -21.0% | -3.3% | -27.9% | 20.6µM*
Cc1cccc(/C=C/c2cccs2)n1 | nt | nt | ? | -25.0% | nt | nt
CC(C)Nc1nc(NCCOc2ccccc2)c2sccc2n1 | 25.9µM* | i | ? | -26.4% | ? | 23.1µM*
C[C@@H]1CN([C@H](C)CO)S(=O)(=O)c2ccc(-c3ccc(C#N)cc3)cc2O[C@H]1CN(C)C(=O)Nc1cc(F)ccc1F | ? | ? | -2.4% | -10.7% | 15.8µM* | -28.1%
COc1ccc(C(=O)Nc2nnc(-c3ccco3)s2)cc1 | -3.5% | ? | 0.6% | 7.1% | 7.94µM* | 21.7%
Cc1ccc2nc(C3CCCCC3)c(Cc3cccc(F)c3)n2c1 | ? | ? | ? | -11.5% | ? | ?
Oc1c(Cl)cc(Cl)cc1/C=C/c1ccc2cccc(O)c2n1 | ? | i | ? | -38.1% | ? | ?
SMILES | HT1080NT lethal | ATXN viability | TGFb inhibitor | HepG2 tox | ATXN2 expr inh | HT1080 IDH1KD tx
COc1ccc(Oc2c(Cl)cnn(-c3ccc(Cl)c(Cl)c3)c2=O)cc1 | 18.4µM* | ? | -3.4% | -31.6% | ? | ?
Clc1ccc2nc(-c3ccc4c(c3)OCO4)cn2c1 | ? | i | -13.7% | -38.6% | ? | 20.6µM*
COc1ccc(CNCCC(c2ccc3c(c2)OCO3)c2ccccc2OC)cc1 (stereo not drawn) | nt | nt | ? | 10µM* | ? | nt
Cc1c(Cl)cccc1NC(=O)Nc1ccc2snnc2c1 | nt | i | ? | -35.8% | ? | nt
NC1CCC(Nc2nc(Nc3ccc(C(=O)N4CCCCC4)cc3)c3ncn(-c4cccc(F)c4)c3n2)CC1 (stereo not drawn) | nt | nt | nt | nt | 32.2% | nt
CSc1cccc(Nc2cc(C(=O)NCCCN(Cc3ccccc3)C(C)C)c3ccccc3n2)c1 | nt | ? | ? | 10µM* | 25.1µM* | nt
CCCCCCSc1nsc(NC(=O)CC(C)C)n1 | ? | i | ? | -19.6% | 29.5% | 14.6µM*
CCOC(=O)c1cnc2ccc(OC)cc2c1Nc1ccc2c(c1)OCCO2 | ? | i | 3.8% | -21.7% | ? | ?
CCc1ccc(NC(=O)CSc2nc3c(c(=O)[nH]2)CN(Cc2ccc(C)cc2)CC3)cc1 | nt | i | -23.6% | 1.0% | 9.4% | nt
OC(c1ccccc1)(c1ccccc1)C1CCN(CCCOc2ccccc2Cl)CC1 | 20.6µM* | ? | nt | nt | ? | ?
Cc1noc(C)c1CSc1nc2[nH]ncc2c(=O)n1-c1ccccc1 | ? | ? | 11.4% | -25.7% | 26.0% | 0.517µM*
CCOC(=O)c1cc(C)n(CC2CCC(C(=O)Nc3ccc(C(C)=O)cc3)CC2)c1C (stereo not drawn) | nt | nt | ? | -14.3% | nt | nt
Cc1cc(NC(=O)C2CCCC2)n(-c2nc3ccccc3[nH]2)n1 | 7.94µM* | i | -1.2% | -22.7% | -33.3% | 3.98µM*
Cc1c(C(=O)NCC(C)(C)N2CCOCC2)cnn1-c1ncc2c(n1)-c1ccccc1CCC2 | nt | i | nt | nt | nt | nt
CCC[C@H](CN[C@@H](CNC)[C@H](C)O)NCCc1ccc(OC)cc1 | -17.6% | i | -1.9% | -7.3% | -3.8% | -0.1%
